Results taken from the antibiotic and cytotoxicity screens of Wong et al. (2023).
About 500 (1.3%) of roughly 39,000 compounds were called active. For the sample, actives were picked, then their nearest neighbours and some compounds at random.

Test system: S. aureus RN4220
Assay: growth inhibition call (relative growth <= 0.2)
Details: 50 µM

Growth inhibition call, inactive:
C[C@@H]1CCCCO[C@H](CN(C)Cc2ccc(C(F)(F)F)cc2)[C@H](C)CN([C@@H](C)CO)C(=O)c2cc(N(C)C)ccc2O1
C[C@@H]1CCCCO[C@H](CN(C)S(=O)(=O)c2ccc(Cl)cc2)[C@@H](C)CN([C@H](C)CO)C(=O)c2cc(NS(=O)(=O)c3ccc(F)cc3)ccc2O1
Cc1ccc(CN2CCN(CCO)CC2)o1
COc1ccc(S(=O)(=O)N(C)C[C@H]2OCCCC[C@H](C)Oc3ccc(NC(=O)CCC(F)(F)F)cc3C(=O)N([C@H](C)CO)C[C@H]2C)cc1
CO[C@@H]1CN(C)C(=O)c2ccc(NS(=O)(=O)CC(F)(F)F)cc2OC[C@@H](C)N(C(=O)c2ccc3c(c2)OCO3)C[C@H]1C
CCn1cnc2c(=O)[nH][nH]c(=O)c21
OCCc1ccc2c(c1)OCO2
C[C@H](CO)N1C[C@H](C)[C@@H](CN(C)C(=O)C2CCOCC2)Oc2ncc(C#Cc3ccccc3F)cc2C1=O
[N-]=[N+]=N[C@]1(CO)O[C@@H](n2ccc(N)nc2=O)[C@@H](O)[C@@H]1O
C[C@@H]1CN([C@@H](C)CO)C(=O)c2cc(NC(=O)CCN3CCOCC3)ccc2O[C@@H]1CN(C)C(=O)Nc1ccccc1
COc1ccc(S(=O)(=O)N(C)C[C@H]2OCCCC[C@@H](C)Oc3ccc(NC(=O)Nc4ccc(F)cc4)cc3C(=O)N([C@@H](C)CO)C[C@H]2C)cc1
Nc1nc(/C(=N/O)C(=O)N[C@@H]2C(=O)N3C(C(=O)O)=C(/C=C4\CCN([C@@H]5CCNC5)C4=O)CS[C@H]23)ns1
Cc1noc(C)c1NC(=O)Nc1cccc2c1O[C@H](CN(C)C(=O)Nc1ccc(C(F)(F)F)cc1)[C@H](C)CN([C@H](C)CO)C2=O
C[C@@H]1CN([C@H](C)CO)S(=O)(=O)c2ccc(C#CCN(C)C)cc2O[C@H]1CN(C)Cc1ccc2c(c1)OCO2
Cc1ccc(S(=O)(=O)O)cc1.NC1CCN(c2nc3c(cc2F)c(=O)c(C(=O)O)cn3-c2ccc(F)cc2F)C1.O (stereo unspecified)
Cc1noc(C)c1NC(=O)N(C)C[C@@H]1OCCCC[C@@H](C)Oc2ccc(NC(=O)Cc3ccccc3)cc2C(=O)N([C@@H](C)CO)C[C@@H]1C
CC1(C)[C@@H](OC(=O)CCC(=O)O)CC[C@@]2(C)[C@H]1CC[C@]1(C)[C@H]2C(=O)C=C2[C@@H]3C[C@@](C)(C(=O)O)CC[C@]3(C)CC[C@]21C
O=C(CN1CCOCC1)N[C@H]1CC[C@@H](CCNC(=O)C2CCCCC2)O[C@H]1CO
C[C@@]1(F)[C@H](O)[C@@H](CO)O[C@H]1n1ccc(N)nc1=O
CC(C)CC#Cc1ccc2c(c1)O[C@H](CN(C)S(=O)(=O)c1ccc(F)cc1)[C@H](C)CN([C@H](C)CO)S2(=O)=O
CN(C)C1C(O)=C(C(N)=O)C(=O)C2(O)C(O)=C3C(=O)c4c(O)ccc(Cl)c4C(C)(O)C3CC12.Cl (stereo unspecified)
COc1cc(CN2CCC(C(=O)N[C@@H](c3ccc(F)cc3)c3ccc4ccccc4n3)CC2)cc(OC)c1
C[C@H](CO)N1C[C@H](C)[C@H](CN(C)C(=O)Nc2ccc(C(F)(F)F)cc2)Oc2c(NC(=O)Nc3ccccc3)cccc2C1=O
Cc1ccc(S(=O)(=O)N2C[C@@H](O)COC[C@H]3O[C@@H](CC(=O)NCCN4CCCCC4)CC[C@@H]32)cc1
C[C@H](CO)N1C[C@H](C)[C@@H](CN(C)S(=O)(=O)c2cn(C)cn2)Oc2ccc(NC(=O)CCCN(C)C)cc2C1=O
C[C@H]1CN([C@@H](C)CO)C(=O)c2cc(NC(=O)Nc3ccc(C(F)(F)F)cc3)ccc2O[C@H]1CN(C)Cc1ccc(C(=O)O)cc1
CC=Cc1ccc2n(c1=O)C[C@@H]1[C@@H](CO)[C@H](C(=O)NC3CCC3)N(S(C)(=O)=O)[C@H]21
C[C@H]1CN([C@@H](C)CO)C(=O)c2cc(NC(=O)CCN3CCOCC3)ccc2O[C@H]1CN(C)CC1CCCCC1
C[C@H]1CCCCO[C@@H](CN(C)C(=O)Cc2ccccc2)[C@@H](C)CN([C@@H](C)CO)C(=O)c2cc(NS(=O)(=O)c3ccc(F)cc3)ccc2O1
CC1=C(C(=O)O)N2C(=O)C(NC(=O)C(N)c3ccccc3)C2SC1 (stereo unspecified)
COc1cccc(-c2ccc3c(c2)O[C@H](CN(C)C(=O)C2CC2)[C@@H](C)CN([C@@H](C)CO)S3(=O)=O)c1
C[C@@H]1CCCCO[C@@H](CN(C)C(=O)CCC(F)(F)F)[C@@H](C)CN([C@H](C)CO)C(=O)c2cc(NC(=O)NC3CCCCC3)ccc2O1
O=C(CO)N1C[C@H]2C[C@@H]1C[C@@H]2Oc1cccnc1
C(=N\C1CCCCCCCCCCC1)/c1ccco1
O=C(C[C@H]1CC[C@H]2[C@@H](COC[C@@H](O)CN2C(=O)Nc2cc(Cl)cc(Cl)c2)O1)N1CCOCC1
O=C(C[C@H]1CC[C@@H]2[C@H](COC[C@H](O)CN2C(=O)Nc2cccc(Cl)c2)O1)NCCCN1CCOCC1
NC(=O)N1C(=O)[C@H]2[C@H](C1=O)[C@H]1C=C(CCCO)[C@@H]2[C@H](c2cccs2)N1Cc1cc2c(cc1Br)OCO2
Nc1ccn([C@@H]2O[C@H](CO)[C@@H](O)C2(F)F)c(=O)n1
C[C@H]1N(c2cnn(C)c2)C(=O)COC12CCN(S(C)(=O)=O)CC2
C[C@@H]1CN([C@@H](C)CO)C(=O)c2cc(NS(=O)(=O)c3ccc(F)cc3)ccc2O[C@H]1CN(C)C(=O)Nc1ccc(C(F)(F)F)cc1
COC(=O)c1c(C)c2c(c(C)c1OC)OC(=O)c1c(C)c(Cl)c(OC)c(Cl)c1O2
COc1ccc(CN2C[C@H](C)[C@@H](OC)CN(C)C(=O)c3ccc(NC(=O)c4nc5ccccc5s4)cc3OC[C@H]2C)cc1
COc1ccc(NC(=O)N(C)C[C@H]2OCCCC[C@@H](C)Oc3ccc(NS(=O)(=O)c4ccc(OC)cc4)cc3C(=O)N([C@@H](C)CO)C[C@@H]2C)cc1
CCCCCCCCCCCCCCCC(=O)OCC(NC(=O)C(Cl)Cl)C(O)c1ccc([N+](=O)[O-])cc1 (stereo unspecified)
C[C@H](CO)N1C[C@H](C)[C@@H](CN(C)C(=O)Nc2ccccc2)Oc2c(NC(=O)C3CCOCC3)cccc2C1=O
C[C@@H]1CN([C@@H](C)CO)S(=O)(=O)c2ccc(C#CCN(C)C)cc2O[C@@H]1CN(C)S(C)(=O)=O
CCCN(CCC)[NH2+][O-]
Cc1ccc(S(=O)(=O)Nc2ccc3c(c2)C(=O)N([C@@H](C)CO)C[C@@H](C)[C@@H](CN(C)C(=O)Nc2ccc(F)cc2)OCCCC[C@H](C)O3)cc1
C=CCOC(=O)O[C@H]1[C@@H](OC)O[C@H](COC(=O)NCCCCCC(=O)NO)[C@@H](OC(=O)[C@H](CC=C)Cc2cccc(Br)c2)[C@@H]1OC(=O)[C@H](CC=C)Cc1ccccc1
CCC(=C(CC)c1ccc(O)cc1)c1ccc(O)cc1
C[C@@H]1CN([C@H](C)CO)C(=O)c2cccc(NC(=O)c3nc4ccccc4s3)c2O[C@@H]1CN(C)Cc1ccc(Cl)c(Cl)c1
CC(C)NC(=O)N(C)C[C@@H]1Oc2cc(C#Cc3ccc(F)cc3)ccc2S(=O)(=O)N([C@H](C)CO)C[C@H]1C
C[C@H]1CN([C@@H](C)CO)C(=O)Cc2cc(NC(=O)CCCCCC(=O)Nc3ccccc3N)ccc2O[C@@H]1CN(C)C(=O)Nc1ccc(C(F)(F)F)cc1
CN(C)CCCNC(=O)C[C@@H]1CC[C@@H]2[C@H](COc3ccc(NC(=O)c4cccc(F)c4)cc3C(=O)N2C)O1

Growth inhibition call, active:
CCN1CCN(C(=O)NC(C(=O)NC2C(=O)N3C(C(=O)O)=C(CSc4nnnn4C)CSC23)c2ccc(O)cc2)C(=O)C1=O (stereo unspecified)
CCOC(=O)OC(C)OC(=O)C1N2C(=O)C(NC(=O)C(N)c3ccccc3)C2SC1(C)C.Cl (stereo unspecified)
O=C(NC(CO)C(O)c1ccc([N+](=O)[O-])cc1)C(Cl)Cl (stereo unspecified)
C[C@H](CO)N1C[C@H](C)[C@H](CN(C)C(=O)Nc2ccc3c(c2)OCO3)Oc2c(NC(=O)Nc3ccc(C(F)(F)F)cc3)cccc2C1=O
Cc1cc(=O)c(C(=O)N[C@@H](C(=O)N[C@@H]2C(=O)N3C(C(=O)O)=C(CSc4nnnn4C)CS[C@H]23)c2ccc(O)cc2)c[nH]1
CC[C@@H]1OC(=O)C[C@@H](O)[C@H](C)[C@@H](O[C@@H]2O[C@H](C)[C@@H](O)[C@H](N(C)C)[C@H]2O)[C@@H](CCN2C[C@H](C)C[C@H](C)C2)C[C@@H](C)C(=O)/C=C/C(C)=C\[C@@H]1CO[C@@H]1O[C@H](C)[C@@H](O)[C@@H](OC)[C@H]1OC
O=C(O)c1cc(F)c2nc(N3[C@@H]4CC[C@H]3C[C@@H](OCc3c(-c5ccccc5OC(F)(F)F)noc3C3CC3)C4)sc2c1
C[C@H](CO)N1C[C@H](C)[C@H](CN(C)C(=O)CN(C)C)Oc2cc(C#Cc3ccccc3)ccc2S1(=O)=O
CC[C@H]1OC(=O)[C@H](C)[C@@H](O[C@H]2C[C@@](C)(OC)[C@@H](O)[C@H](C)O2)[C@H](C)[C@@H](O[C@@H]2O[C@H](C)C[C@H](N(C)C)[C@H]2O)[C@](C)(O)C[C@@H](C)C(=O)[C@H](C)[C@@H](O)[C@]1(C)O
CCCCCC(=O)Cc1cc(O)cc(O)c1C(=O)Oc1cc(CC(=O)CCCCC)c(C(=O)O)c(OC)c1
CNC[C@H]1OCCCC[C@@H](C)Oc2ccc(NC(=O)Nc3ccc(C(F)(F)F)cc3)cc2C(=O)N([C@H](C)CO)C[C@H]1C
O=C(NC1CCN(CCCCC2(C(=O)NCC(F)(F)F)c3ccccc3-c3ccccc32)CC1)c1ccccc1-c1ccc(C(F)(F)F)cc1
O=C(C[C@@H]1CC[C@@H]2[C@H](COC[C@H](O)CN2C(=O)Nc2cccc(Cl)c2)O1)NCCCN1CCOCC1
C[C@H]1CN([C@@H](C)CO)S(=O)(=O)c2ccc(C#Cc3ccccc3)cc2O[C@H]1CN(C)C(=O)CN(C)C
O=C(C[C@@H]1CC[C@@H]2[C@H](COC[C@@H](O)CN2C(=O)Nc2ccc(Cl)c(Cl)c2)O1)NCc1ccncc1
O=C(C[C@@H]1CC[C@H]2[C@@H](COC[C@@H](O)CN2C(=O)Nc2cccc(Cl)c2)O1)NCCCN1CCOCC1
O=C1O[C@H](c2ccccc2)[C@H](c2ccccc2)N2[C@H]1[C@@H](C(=O)O)[C@]1(C(=O)Nc3ccc(C#CC4=CCCCC4)cc31)[C@H]2c1ccccc1OCCO
